Where “and” joins values, the source holds several entries; their conditions need not be identical. Equal values may be shown once. For part of these data: Results with a measured potency or affinity are listed apart. The source holds several records for some structures; these can differ, active in one and inactive in another. Calls of active or inactive are those of the source. Unless noted, the rule behind the calls is not given here.
How the values were obtained:
[1] = antimalarial activity against Dd2 strain (AID 2302;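 active = growth inhibition above 50% at the single 2 µM test dose, taken to imply half-maximal potency below 2 µM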;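 note: 0% = DMSO untreated growth and 100% = chloroquine plus artemisinin killed control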); settings: P. falciparum Dd2 in RBCs, LDH growth readout, 72 h; at 2 µM; stronger effect = higher value
[2] = human hepatoma cell viability loss – ATP luminescence, cytotoxicity control for P. falciparum antimalarial project, primary screen (AID 2303;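 active = inhibition above 50%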;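 note: 0% = DMSO wells and 100% = digitonin-killed cells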); settings: HepG2 viability, 24-48 h, at 10 µM, stronger effect = higher value
[3] = target: L-lactate dehydrogenase (Plasmodium falciparum (isolate CDC / Honduras)) (UniProt Q27743); assay: PfLDH activity inhibition – cell lysate, 3D7 strain, counter-screen for P. falciparum growth inhibition project (AID 2304);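 note: 0% = vehicle and 100% = reference inhibitor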; settings: P. falciparum 3D7 crude extract, LDH APAD/NBT absorbance; at 2 µM; stronger effect = higher value
Sequence of L-lactate dehydrogenase (Plasmodium falciparum (isolate CDC / Honduras)) (Q27743 whole entry, looked up): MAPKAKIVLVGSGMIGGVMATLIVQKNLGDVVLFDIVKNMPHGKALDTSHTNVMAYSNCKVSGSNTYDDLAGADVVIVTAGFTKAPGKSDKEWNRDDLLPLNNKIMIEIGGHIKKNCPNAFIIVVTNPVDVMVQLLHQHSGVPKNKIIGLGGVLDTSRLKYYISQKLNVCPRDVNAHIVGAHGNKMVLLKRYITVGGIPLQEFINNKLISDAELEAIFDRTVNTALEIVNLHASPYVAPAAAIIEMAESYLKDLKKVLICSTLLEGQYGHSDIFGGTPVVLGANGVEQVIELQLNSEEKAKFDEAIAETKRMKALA

[4] = inhibition of 3D7 malaria parasite growth – strain 3D7 (AID 2306);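 note: 0% = DMSO wells and 100% = chloroquine plus artemisinin control wells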; settings: P. falciparum 3D7 erythrocytic growth, LDH absorbance, 72 h; at 2 µM; stronger effect = higher value
[5] = target: Calcium-dependent protein kinase 1 (Plasmodium falciparum (isolate 3D7)) (UniProt P62344); assay: PfCDPK1 kinase inhibitors, biochemical, TCAMS library (AID 1159585; cut-off not given, nearly all actives have IC50 up to about 0.98 µM;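 note: inhibitors leave more ATP so luminescence rises with inhibition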); settings: recombinant PfCDPK1, Kinase-Glo ATP depletion luminescence
Sequence of Calcium-dependent protein kinase 1 (Plasmodium falciparum (isolate 3D7)) (P62344 whole entry, looked up): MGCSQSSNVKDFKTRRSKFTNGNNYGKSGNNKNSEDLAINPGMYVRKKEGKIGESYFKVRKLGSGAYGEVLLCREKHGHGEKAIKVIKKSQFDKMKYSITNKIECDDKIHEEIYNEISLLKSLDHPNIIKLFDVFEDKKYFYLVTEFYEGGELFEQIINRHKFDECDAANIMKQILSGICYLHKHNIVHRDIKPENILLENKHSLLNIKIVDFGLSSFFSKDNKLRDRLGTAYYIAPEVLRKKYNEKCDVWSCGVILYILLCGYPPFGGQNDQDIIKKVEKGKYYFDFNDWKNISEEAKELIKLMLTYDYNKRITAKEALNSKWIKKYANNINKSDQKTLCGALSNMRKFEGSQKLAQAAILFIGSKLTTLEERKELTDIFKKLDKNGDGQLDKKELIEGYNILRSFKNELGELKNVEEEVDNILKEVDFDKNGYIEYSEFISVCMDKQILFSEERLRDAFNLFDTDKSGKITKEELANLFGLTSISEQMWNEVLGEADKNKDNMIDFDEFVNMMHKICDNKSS

[6] = target: Plasmodium falciparum protein kinase 6 (PK6, PF3D7_1337100) (UniProt Q8IDW1); assay: PfPK6 kinase inhibitors, biochemical, TCAMS library (AID 1159586); settings: recombinant PfPK6, Kinase-Glo ATP depletion luminescence
Sequence of Plasmodium falciparum protein kinase 6 (PK6, PF3D7_1337100) (Q8IDW1 1-305): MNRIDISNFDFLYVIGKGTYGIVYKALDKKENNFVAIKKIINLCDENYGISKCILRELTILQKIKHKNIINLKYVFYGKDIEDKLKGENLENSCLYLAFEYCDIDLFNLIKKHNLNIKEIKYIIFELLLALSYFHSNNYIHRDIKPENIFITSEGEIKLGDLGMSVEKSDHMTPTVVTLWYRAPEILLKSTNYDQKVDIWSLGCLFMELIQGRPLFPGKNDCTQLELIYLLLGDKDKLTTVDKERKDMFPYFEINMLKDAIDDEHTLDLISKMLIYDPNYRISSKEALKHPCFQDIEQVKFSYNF

[7] = target: Protein kinase 7 (PK7), Plasmodium falciparum 3D7 (PF3D7_0213400) (UniProt Q7YTF7); assay: inhibition of Plasmodium PK7 catalytic activity – biochemical, TCAMS antimalarial set, Kinase-Glo luminescence (AID 1159587); settings: recombinant PfPK7, Kinase-Glo ATP depletion luminescence
Sequence of Protein kinase 7 (PK7), Plasmodium falciparum 3D7 (PF3D7_0213400) (Q7YTF7 1-343): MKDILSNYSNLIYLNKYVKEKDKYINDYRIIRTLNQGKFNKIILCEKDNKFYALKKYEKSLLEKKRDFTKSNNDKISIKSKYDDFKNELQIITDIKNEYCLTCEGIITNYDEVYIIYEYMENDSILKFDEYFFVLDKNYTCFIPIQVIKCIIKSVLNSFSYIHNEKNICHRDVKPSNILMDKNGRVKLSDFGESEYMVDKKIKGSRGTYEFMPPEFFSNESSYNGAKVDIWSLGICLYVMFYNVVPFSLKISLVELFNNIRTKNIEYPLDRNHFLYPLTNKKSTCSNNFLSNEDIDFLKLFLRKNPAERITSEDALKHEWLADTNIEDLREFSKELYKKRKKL

[8] = target: Calcium-dependent protein kinase 4 (Plasmodium falciparum (isolate 3D7)) (UniProt Q8IBS5); assay: PfCDPK4 kinase inhibitors, biochemical, TCAMS library (AID 1159588; cut-off not given, nearly all actives have IC50 up to about 0.91 µM); settings: recombinant PfCDPK4, Kinase-Glo ATP depletion luminescence
Sequence of Calcium-dependent protein kinase 4 (Plasmodium falciparum (isolate 3D7)) (Q8IBS5 whole entry, looked up): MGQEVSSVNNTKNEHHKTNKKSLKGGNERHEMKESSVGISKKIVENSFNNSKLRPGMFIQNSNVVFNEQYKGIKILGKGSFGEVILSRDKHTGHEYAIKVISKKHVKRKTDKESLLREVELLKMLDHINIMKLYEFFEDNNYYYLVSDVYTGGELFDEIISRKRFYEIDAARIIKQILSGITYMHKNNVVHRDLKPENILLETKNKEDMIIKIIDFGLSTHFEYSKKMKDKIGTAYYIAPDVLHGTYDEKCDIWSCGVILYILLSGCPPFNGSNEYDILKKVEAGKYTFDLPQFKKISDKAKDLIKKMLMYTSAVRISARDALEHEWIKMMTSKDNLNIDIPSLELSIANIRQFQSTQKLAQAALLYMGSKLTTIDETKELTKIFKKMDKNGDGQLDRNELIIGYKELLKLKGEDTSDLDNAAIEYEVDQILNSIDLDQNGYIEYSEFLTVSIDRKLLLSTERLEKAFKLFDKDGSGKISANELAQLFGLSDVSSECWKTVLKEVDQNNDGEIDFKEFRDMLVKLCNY

| SMILES | growth inhibition [1] | inhibition [2] | inhibition [3] | growth inhibition [4] | outcome [5] | outcome [6] | outcome [7] | outcome [8] |
| --- | --- | --- | --- | --- | --- | --- | --- | --- |
| Cc1cc(O)cc2c(C3CCN(CC4CCC(NC(=O)/C=C/c5ccccc5Cl)CC4)CC3)c[nH]c12 (configuration not stated) | 84% (active) | 21% (inactive) | 1% (inactive) | 99% (active) | inactive | inactive | inactive | inactive |
| CO/C(=C\C=C\c1cc2cc(Cl)c(Cl)cc2[nH]1)C(=O)N[C@H]1CN2CCC1CC2 | 36% (inactive) | 43% (inactive) | -2% (inactive) | 82% (active) | inactive | inactive | inactive | inactive |
| CN(c1cc(NC(=O)c2ccc(F)cc2)ccn1)C1CCN(Cc2cccc(F)c2)CC1 | 97% (active) | 13% (inactive) | 5% (inactive) | 100% (active) | inactive | inactive | inactive | inactive |
| O=C(Nc1cc(C(F)(F)F)cc(C(F)(F)F)c1)NC1CCC(CN2CCC(c3c[nH]c4ccccc34)CC2)CC1 (configuration not stated) | 72% (active) and 98% (active) | 19% (inactive) and 58% (active) | 8% (inactive) and -8% (inactive) | 97% (active) and 101% (active) | inactive | inactive | inactive | inactive |
| COc1ccc2[nH]cc(C3C[C@H]4CC[C@@H](C3)N4CCC3CCN(C(=O)/C=C/c4ccc(Cl)c(Cl)c4)CC3)c2c1 (some centres not stated) | 80% (active) | 38% (inactive) | 5% (inactive) | 101% (active) | inactive | inactive | inactive | inactive |
| COc1ccc(C=CC(=O)N2CCC(CN3CCC(c4c[nH]c5ccccc45)CC3)CC2)cc1OC | 4% (inactive) | 20% (inactive) | 0% (inactive) | 94% (active) | inactive | inactive | inactive | inactive |
| CC(=O)Nc1ccc(OCCN(CC(C)C)c2ccc(C#N)c(C(F)(F)F)c2)c(Cl)c1 | 94% (active) | 13% (inactive) | 2% (inactive) | 94% (active) | inactive | inactive | inactive | inactive |
| Cc1ccc(C(=O)Nc2ccnc(N(C)C3CCN(Cc4cccc(O)c4)CC3)c2)cn1 | 1% (inactive) | 0% (inactive) | 4% (inactive) | 90% (active) | inactive | inactive | inactive | inactive |
| O=C1NCN(c2ccc(O)cc2)C12CCN(CCCC(c1ccc(F)cc1)c1ccc(F)cc1)CC2 | 34% (inactive) | 20% (inactive) | 2% (inactive) | 94% (active) | inactive | inactive | inactive | inactive |
| Oc1ccccc1CN1CCC(CCOC(c2ccccc2)c2ccc(Cl)cc2)CC1 (configuration not stated) | 99% (active) | 19% (inactive) | -8% (inactive) | 97% (active) | inactive | inactive | inactive | inactive |
| CC[C@H]1C[N+]2([O-])CC[C@@H]1C[C@H]2[C@H](O)c1cc(-c2ccccc2)nc2ccc(OC)cc12 | 97% (active) | -11% (inactive) | 0% (inactive) | 99% (active) | inactive | inactive | inactive | inactive |
| CN(c1cc(NC(=O)c2cccs2)ccn1)C1CCN(Cc2ccccc2)CC1 | 87% (active) | -2% (inactive) | -1% (inactive) | 92% (active) | inactive | inactive | inactive | inactive |
| CN(c1cc(NC(=O)c2ccccc2)ccn1)C1CCN(Cc2cccc(F)c2)CC1 | 94% (active) | -6% (inactive) | -3% (inactive) | 92% (active) | inactive | inactive | inactive | inactive |
| Cc1cc2ccc(CNCCc3ccccc3Br)cc2nc1N | 48% (inactive) | -1% (inactive) | 1% (inactive) | 101% (active) | inactive | inactive | inactive | inactive |
| CN(c1cc(NC(=O)c2cccs2)ccn1)C1CCN(Cc2cccc(F)c2)CC1 | 95% (active) | -1% (inactive) | 4% (inactive) | 94% (active) | inactive | inactive | inactive | inactive |
| CC(Cc1ccc(CSC(C)C)cc1)NCC(O)c1cccc(Cl)c1 (configuration not stated) | 98% (active) | 11% (inactive) | -8% (inactive) | 98% (active) | inactive | inactive | inactive | inactive |
| CNCCCN(C)C(=O)Oc1c(Br)c(C)nc(C)c1-c1ccc(Oc2ccc(OC(F)(F)F)cc2)cc1 | 96% (active) | 17% (inactive) | 3% (inactive) | 96% (active) | inactive | inactive | inactive | inactive |
| COCC(=O)N(Cc1ccccc1-c1cccc(CNCCc2ccccc2)c1)C1CCN(Cc2ccccc2)CC1 | 36% (inactive) | 21% (inactive) | 3% (inactive) | 93% (active) | inactive | inactive | inactive | inactive |
| CCCCCCCn1c(=O)c(C(=O)Nc2c(C)cccc2C)c(O)c2ccccc21 | 42% (inactive) | 6% (inactive) | -2% (inactive) | 90% (active) | inactive | inactive | inactive | inactive |
| Cc1ccccc1CNCC(O)c1cccc(C(F)(F)F)c1 (configuration not stated) | 77% (active) | 5% (inactive) | -4% (inactive) | 99% (active) | inactive | inactive | inactive | inactive |

| SMILES | growth inhibition [1] | inhibition [2] | inhibition [3] | growth inhibition [4] | outcome [5] | outcome [6] | outcome [7] | outcome [8] |
| --- | --- | --- | --- | --- | --- | --- | --- | --- |
| CC(Cc1ccc(SC(C)C)cc1)NCC(O)c1cccc(Cl)c1 (configuration not stated) | 97% (active) | 5% (inactive) | -3% (inactive) | 99% (active) | inactive | inactive | inactive | inactive |
| CN1CC=C(c2c[nH]c3ccc(-c4ccccc4)cc23)CC1 | 60% (active) | 14% (inactive) | -1% (inactive) | 93% (active) | inactive | inactive | inactive | inactive |
| O=C(CSc1ccc(Cl)cc1)NC1CCC(CN2CCC(c3c[nH]c4ccccc34)CC2)CC1 (configuration not stated) | 21% (inactive) | 41% (inactive) | -3% (inactive) | 95% (active) | inactive | inactive | inactive | inactive |
| Oc1ccc2[nH]cc(C3=CCN(CCc4ccccc4)CC3)c2c1 | 60% (active) | 11% (inactive) | 3% (inactive) | 96% (active) | inactive | inactive | inactive | inactive |
| CC[C@H]1CN2CC[C@H]1C[C@H]2C(O)c1cc(OC)nc2ccccc12 (some centres not stated) | 98% (active) | -2% (inactive) | -1% (inactive) | 100% (active) | inactive | inactive | inactive | inactive |
| COc1ccc(OC)c([C@H](O)[C@@H](C)NCc2cc(Cl)ccc2O)c1 | 99% (active) | 11% (inactive) | 4% (inactive) | 97% (active) | inactive | inactive | inactive | inactive |
| c1ccc2c(NCCCCCCNc3c4ccccc4nc4ccccc34)c3ccccc3nc2c1 | 80% (active) | 60% (active) | 3% (inactive) | 99% (active) | inactive | inactive | inactive | inactive |
| CCc1ccc(CC(C)NCC(O)c2ccccc2)cc1 (configuration not stated) | 77% (active) | -7% (inactive) | -3% (inactive) | 89% (active) | inactive | inactive | inactive | inactive |
| COc1ccc(CC(C)NCC(O)c2cccc(C(F)(F)F)c2)cc1F (configuration not stated) | 65% (active) | -4% (inactive) | -8% (inactive) | 91% (active) | inactive | inactive | inactive | inactive |
| CC(Cc1ccc(C(C)(C)C)cc1)NCC(O)c1ccccc1 (configuration not stated) | 89% (active) | 5% (inactive) | 3% (inactive) | 94% (active) | inactive | inactive | inactive | inactive |
| CCC(C)CN1CCC(N(C)c2cc(NC(=O)c3ccc(F)cc3)ccn2)CC1 (configuration not stated) | 32% (inactive) | 4% (inactive) | -5% (inactive) | 93% (active) | inactive | inactive | inactive | inactive |
| CC[C@H]1CN2CC[C@H]1C[C@H]2[C@@H](O)c1cc(OCCCN(C)C)nc2ccc(OC)cc12 | 8% (inactive) | -7% (inactive) | -2% (inactive) | 99% (active) | inactive | inactive | inactive | inactive |
| CCN(CC)CCN1C(=O)C(O)(c2ccccc2Cl)c2c1cc(C(N)=O)cc2C(F)(F)F (configuration not stated) | 86% (active) | 16% (inactive) | -4% (inactive) | 101% (active) | inactive | inactive | inactive | inactive |
| Cc1ccc2c(C3=CCN(CCCCC4(C)C(=O)Nc5ccccc54)CC3)c(C)[nH]c2c1 (configuration not stated) | 91% (active) | 9% (inactive) | -3% (inactive) | 95% (active) | inactive | inactive | inactive | inactive |
| O=C(/C=C/c1ccc(Cl)c(Cl)c1)Nc1cccc(CN2CCC(c3c[nH]c4ccc(O)cc34)CC2)c1 | 90% (active) | 11% (inactive) | 0% (inactive) | 101% (active) | inactive | inactive | inactive | inactive |
| Cn1nc(-c2ccc(S(=O)(=O)N3CCC(CN4CCC(c5c[nH]c6ccccc56)CC4)CC3)s2)cc1C(F)(F)F | 48% (inactive) | 16% (inactive) | -6% (inactive) | 93% (active) | inactive | inactive | inactive | inactive |
| COC(=O)/C=C/c1ccc(CC(C)NCC(O)c2cccc(Cl)c2)cc1 (configuration not stated) | 73% (active) | 2% (inactive) | 5% (inactive) | 99% (active) | inactive | inactive | inactive | inactive |
| O=C(Cc1cc(=O)oc2cc(O)ccc12)NC1CCC(CN2CCC(c3c[nH]c4ccccc34)CC2)CC1 (configuration not stated) | -10% (inactive) | 5% (inactive) | -1% (inactive) | 96% (active) | inactive | inactive | inactive | inactive |
| CN1C(=O)[C@H](NC(=O)[C@@H](Cc2ccccc2)NC(=S)Nc2ccccc2)N=C(c2ccccc2)c2ccccc21 | 23% (inactive) | -8% (inactive) | -1% (inactive) | 86% (active) | inactive | inactive | inactive | inactive |

Reference: PubChem BioAssay
